Inconclusive results are not listed. A number with no mark means an inactive call. Active and inactive are the calls of the source. Calls come from the whole dose curve; as a rule, active = well fitted curve in the direction sought with a large enough effect; inconclusive = small, poorly fitted or top-dose-only effect, or another doubt; inactive = no such curve, though single readings can be large; an effect the other way counts as inactive or inconclusive.
System: not listed separately
Experiment: Primary qHTS for inhibitors of La Crosse Virus (LACV) - induced cell death in SH-SY5Y cells (AID 1508616); note: potency is the fitted concentration of half-maximal effect;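 for activity change: top concentration of the series differs between compounds; 0% = infected DMSO wells and 100% = uninfected DMSO wells; higher means more rescue of cells from virus-induced death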
Conditions: SH-SY5Y LACV cytopathicity rescue, ATP luminescence, 6 d; series mostly up to 9.63 µM; activity change: at the top concentration
How it was run: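 SH-SY5Y, 6000 cells/well; cpd via pin tool in DMSO; LACV 0.01 MOI; 6 d 37C 5% CO2; ATPLite, 5 min RT; luminescence normalized to ±virus DMSO controls.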

| SMILES | activity change [%] | Potency |
| --- | --- | --- |
| CC(C)(C)c1cc(C=C(C#N)C#N)cc(C(C)(C)C)c1O | -70.3 |  |
| Cc1o[nH]c(=O)c1CC(N)C(=O)O (configuration not stated) | -4.8 |  |
| CN1CC[C@@]2(C)c3cc(O)ccc3N(C)C12 (some centres not stated) | -18 |  |
| NCCCP(=O)(O)O | 30 |  |
| C[N+](C)(C)CCOC(=O)CBr | 22.1 |  |
| NNC(=O)c1ccc(O)cc1 | 10.5 |  |
| CCN1C[C@@]2(COC)C3[C@@H](OC)C4[C@@H]1C3([C@@H]1C[C@]3(O)[C@H](OC(=O)c5ccccc5)[C@@H]1[C@]4(OC(C)=O)[C@@H](O)[C@@H]3OC)[C@H](OC)C[C@H]2O | 1.03 |  |
| O=C1C=CC(=O)C=C1 | -13.9 |  |
| C[N+](C)(C)CC#CCN1CCCC1=O | 2.21 |  |
| NCCc1ccc(S(=O)(=O)F)cc1 | 4.98 |  |
| COc1cc(CC(C)N)c(OC)cc1I (configuration not stated) | -7.49 |  |
| Cc1cc([C@@H]2CCCN2C)on1 | -12.3 |  |
| C=CCN1C[C@@H](C)N([C@H](c2ccc(C(=O)N(CC)CC)cc2)c2cccc(OC)c2)C[C@@H]1C | 30.6 |  |
| CN(C(=O)Cc1ccc(Cl)c(Cl)c1)C(CN1CCCC1)c1cccc(OCC(=O)O)c1 (configuration not stated) | -4.07 |  |
| C/C(O)=C(\C#N)C(=O)Nc1cc(Br)ccc1Br | 6.35 |  |
| CCCC[N+]1(C)C2CC(OC(=O)[C@H](CO)c3ccccc3)CC1C1OC12 (some centres not stated) | 20.8 |  |
| CC(N)Cc1c[nH]c2ccc(O)cc12 (configuration not stated) | 3.78 |  |
| C[C@]12Cc3cn4c(nc3C=C1CCC1C2CC[C@@]2(C)[C@H]1CC[C@@]2(O)C#N)nc1ccccc14 (some centres not stated) | -2.43 |  |

| SMILES | activity change [%] | Potency |
| --- | --- | --- |
| O=S1(=O)N(CCN2CC=C(c3c[nH]c4cc(F)ccc34)CC2)c2cccc3c2N1CCC3 | -18.4 |  |
| NCCc1c[nH]c2ccc(C(N)=O)cc12 | -17 |  |
| C[C@@H]1O[C@H](C[N+](C)(C)C)CS1 | 9.67 |  |
| C#CCN[C@H](C)Cc1ccccc1 | -12.3 |  |
| CCCN(CCC)CCc1ccc(O)c(O)c1 | -22.2 |  |
| O=C1CC[C@@]2(O)C3Cc4ccc(O)c5c4C2(CCN3CC2CC2)[C@H]1O5 (some centres not stated) | 19.9 |  |
| CN1CCc2cccc(Cl)c2CC1 | 50.2 |  |
| CCCN1CC[C@@H]2c3cc(O)ccc3CC[C@@H]21 | -16.6 |  |
| NC(C(=O)O)c1cc(=O)[nH]o1 (configuration not stated) | -2.27 |  |
| NCC(CP(=O)(O)O)c1ccc(Cl)cc1 (configuration not stated) | 27 |  |
| COc1ccc(CNC(=O)/C=C/c2ccc3[nH]cc(CCN(C)C)c3c2)cc1 | -3.28 |  |
| CN1CCc2cc(O)cc3c2[C@H]1Cc1ccc(O)c(O)c1-3 |  | 3.98 µM (active) |
| CN1CCC(c2c[nH]c3ccc(O)cc23)CC1 | 7.35 |  |
| NNC(N)=O | 27.5 |  |
| Clc1cc(I)cc(Cl)c1NC1=NCCN1 | 2.18 |  |
| CC(=O)OCC1=C(C(=O)O)N2C(=O)[C@@H](NC(=O)CCC[C@@H](N)C(=O)O)[C@H]2SC1 | 1.68 |  |
| COC(=O)N1CCN(C(=O)Cc2ccc(Cl)c(Cl)c2)C(CN2CCCC2)C1 (configuration not stated) | -13.9 |  |

Target: Calcium and integrin-binding protein 1 (Homo sapiens) (UniProt Q99828)
Sequence (Q99828 whole entry, looked up): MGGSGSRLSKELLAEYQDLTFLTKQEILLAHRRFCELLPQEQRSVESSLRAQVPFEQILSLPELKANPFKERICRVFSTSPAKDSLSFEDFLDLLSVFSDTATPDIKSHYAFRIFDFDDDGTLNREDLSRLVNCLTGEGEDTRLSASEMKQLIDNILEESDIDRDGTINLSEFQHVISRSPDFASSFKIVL
Experiment: Validation qHTS for Identification of Calcium Integrin Binding protein 1 (CIB1) Competitor (AID 1508618); note: % is set by controls: 0 for no effect and ±100 for the full control effect
Conditions: CIB1-GST / FITC-alphaIIb peptide fluorescence polarization; series mostly up to 114 µM; activity change, negative = inhibition: at the top concentration
How it was run: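 In this qHTS validation, the LOPAC set (up to 114 uM) was tested for blocking CIB1 binding to a fluorescein-tagged alphaIIb peptide, with FP detection at 480/540 nm.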

| SMILES | activity change, negative = inhibition [%] |
| --- | --- |
| CC(C)(C)c1cc(C=C(C#N)C#N)cc(C(C)(C)C)c1O | 14.3 |
| Cc1o[nH]c(=O)c1CC(N)C(=O)O (configuration not stated) | 4.37 |
| CN1CC[C@@]2(C)c3cc(O)ccc3N(C)C12 (some centres not stated) | -4.69 |
| NCCCP(=O)(O)O | 9.17 |
| C[N+](C)(C)CCOC(=O)CBr | 8.39 |
| NNC(=O)c1ccc(O)cc1 | 1.59 |
| CCN1C[C@@]2(COC)C3[C@@H](OC)C4[C@@H]1C3([C@@H]1C[C@]3(O)[C@H](OC(=O)c5ccccc5)[C@@H]1[C@]4(OC(C)=O)[C@@H](O)[C@@H]3OC)[C@H](OC)C[C@H]2O | 10.9 |
| O=C1C=CC(=O)C=C1 | 8.04 |
| C[N+](C)(C)CC#CCN1CCCC1=O | 3.21 |
| NCCc1ccc(S(=O)(=O)F)cc1 | 7.96 |
| Cc1cc([C@@H]2CCCN2C)on1 | -0.965 |
| C=CCN1C[C@@H](C)N([C@H](c2ccc(C(=O)N(CC)CC)cc2)c2cccc(OC)c2)C[C@@H]1C | 5.25 |
| CN(C(=O)Cc1ccc(Cl)c(Cl)c1)C(CN1CCCC1)c1cccc(OCC(=O)O)c1 (configuration not stated) | 5.93 |
| CCCC[N+]1(C)C2CC(OC(=O)[C@H](CO)c3ccccc3)CC1C1OC12 (some centres not stated) | 10.7 |
| CC(N)Cc1c[nH]c2ccc(O)cc12 (configuration not stated) | 9.22 |
| C[C@]12Cc3cn4c(nc3C=C1CCC1C2CC[C@@]2(C)[C@H]1CC[C@@]2(O)C#N)nc1ccccc14 (some centres not stated) | 36 |

| SMILES | activity change, negative = inhibition [%] |
| --- | --- |
| O=S1(=O)N(CCN2CC=C(c3c[nH]c4cc(F)ccc34)CC2)c2cccc3c2N1CCC3 | -5.42 |
| NCCc1c[nH]c2ccc(C(N)=O)cc12 | 7.69 |
| C#CCN[C@H](C)Cc1ccccc1 | 8.58 |
| CCCN(CCC)CCc1ccc(O)c(O)c1 | 7.44 |
| O=C1CC[C@@]2(O)C3Cc4ccc(O)c5c4C2(CCN3CC2CC2)[C@H]1O5 (some centres not stated) | 9.51 |
| CN1CCc2cccc(Cl)c2CC1 | 8.04 |
| CCCN1CC[C@@H]2c3cc(O)ccc3CC[C@@H]21 | 4.88 |
| NC(C(=O)O)c1cc(=O)[nH]o1 (configuration not stated) | 3.45 |
| NCC(CP(=O)(O)O)c1ccc(Cl)cc1 (configuration not stated) | -1.75 |
| COc1ccc(CNC(=O)/C=C/c2ccc3[nH]cc(CCN(C)C)c3c2)cc1 | 13.8 |
| CN1CCc2cc(O)cc3c2[C@H]1Cc1ccc(O)c(O)c1-3 | 14.5 |
| CN1CCC(c2c[nH]c3ccc(O)cc23)CC1 | 9.09 |
| NNC(N)=O | 8.44 |
| Clc1cc(I)cc(Cl)c1NC1=NCCN1 | 5.98 |
| CC(=O)OCC1=C(C(=O)O)N2C(=O)[C@@H](NC(=O)CCC[C@@H](N)C(=O)O)[C@H]2SC1 | 5.39 |
| COC(=O)N1CCN(C(=O)Cc2ccc(Cl)c(Cl)c2)C(CN2CCCC2)C1 (configuration not stated) | -1.49 |
